Results: PubChem BioAssay
Records with an inconclusive call do not appear. The source made the active and inactive calls. Unless noted, no stated cut-off is given here; in the data, active means inhibition above about 30%; inactive means the rest.

Key:
[1] = reducers of endogenous Her2 protein level, primary screen, SKBR3 breast tumor cells, AlphaScreen, ATP viability (AID 461;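 active means Her2 level under about 52% in both replicate screens, with viability over 70% of control, limit read from the data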;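 on Her2 level: lower value means less Her2 protein in the cells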;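 on viability: percent of carrier control wells set as 100% viability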); conditions: 18-24 h, measured here: SKBR3 viability, ATP luminescence, at 10 µM
[2] = biological target: Receptor tyrosine-protein kinase erbB-2 (Homo sapiens) (UniProt P04626); assay: as above; conditions: 18-24 h, at 10 µM, stronger effect = lower value
[3] = SK-BR-3 cell growth inhibitors, pilot screen, 24 h, human (AID 572;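 active means viability at or below 10% of carrier control in both of two separate runs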;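 further: compound exposure lasted between 18 and 24 h rather than exactly 24 h; 100% = carrier-treated control wells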); conditions: SK-BR-3 viability, CellTiter-Glo luminescence, at 10 µM, stronger effect = lower value
[4] = HUVEC growth inhibition – cell-based, human, primary screen (AID 575;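 active means viability at or below 30% in both replicate assays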;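 further: 100% = median of untreated cell wells with 0.1% DMSO on each plate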); conditions: HUVEC proliferation, CellTiter-Glo luminescence, 72 h; at 10 µM; stronger effect = lower value
[5] = growth inhibitors of H69AR lung tumor, primary screen, human, duplicate replicates (AID 580;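 active means viability at or under a set limit in both replicates, limit being median viability minus 3 SD, cut at about 48% in these data, passing the limit was not always enough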;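 further: 100% = mean luminescence of untreated wells and 0% = no signal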); conditions: H69AR lung tumor cells viability, ATP luminescence, 72 h; at 10 µM; stronger effect = lower value
[6] = reversal of MRP1-mediated doxorubicin resistance, pilot screen, H69AR cells, doxorubicin co-treatment (AID 601;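 active means viability loss from added drug above about 55%, and viability with drug at most 40%, in both replicates, limit read from the data, passing the limit was not always enough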); conditions: CellTiter-Glo, 72 h, at 10 µM; for differential viability (reversal): stronger effect = higher value
[7] = 384-well plate pilot, post-Golgi transport modulator project, inhibition of yeast transport mutant growth (AID 636; in the data active means inhibition above about 31%); conditions: absorbance 615 nm, about 18 h, stronger effect = higher value
[8] = growth suppression of yeast trafficking mutant, preliminary HTS, modulators of trafficking downstream of Golgi apparatus project, 1536-format plate, OD 615 nm (AID 637); conditions: yeast transport mutant growth, absorbance 615 nm, 18 h; stronger effect = higher value
[9] = OD615 S. cerevisiae growth inhibition, permissive medium, pilot counter-assay, permissive growth control for S. cerevisiae lifespan shortening project (AID 705;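 active means growth inhibition above 25% in both replicates, a cutoff set 3 SD above the mean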); conditions: OD615, 24 h, at 10 µM, stronger effect = higher value
[10] = Restrictive medium S. cerevisiae growth inhibition, OD615, pilot screen of yeast lifespan reduction project, restrictive growth control (AID 706;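 active means growth inhibition above a set limit, 3 SD over mean compound inhibition, in both replicates, cut at about 43% in these data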;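 further: modified DeaD lifespan yeast strain shifted to restrictive glucose medium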); conditions: OD615, 48 h, at 10 µM, stronger effect = higher value
[11] = viability gain of MRP-1-high H69AR cells under doxorubicin, pilot screen, MRP-1 activator project, CellTiter-Glo, duplicate (AID 807;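 active means viability increase at or above a cutoff of the median across tested compounds plus 3 SD, cut at about 8.5% in these data, passing the limit was not always enough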;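 further: compound pretreatment 18-22 h then 72 h combined with doxorubicin; 0% = doxorubicin alone and 100% = vehicle without doxorubicin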); conditions: H69AR viability with doxorubicin, CellTiter-Glo luminescence; at 10 µM; stronger effect = higher value
[12] = growth suppression of beta-catenin knockout HCT116, pilot screen, human colon tumor cells (AID 823;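 active means cell viability at or below a set limit in both duplicate runs, the limit being the all-compound median minus 4 SD, cut at about 23% in these data, passing the limit was not always enough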;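 further: 0% = wells killed by 20 µM Hyamine and 100% = untreated DMSO cell wells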); conditions: CellTiter-Glo, 60 h, at 10 µM, stronger effect = lower value
[13] = inhibitors of the yeast RAM network, pilot screen, dse1pr::URA3 reporter, 5-FOA selection (AID 869;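 active means inhibition over a set limit, the all-compound mean plus 3 SD, in both replicate runs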;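 further: 0% = DMSO wells with no growth and 100% = 10 µM 1-NA-PP1 with full growth; RAM network block rescues cells from 5-FOA so hits raise OD615 growth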); conditions: S. cerevisiae dse1pr::URA3 5-FOA growth, OD615, 2 d; at 10 µM; stronger effect = higher value; strain carries analog-sensitive mutant Cbk1 kinase
[14] = RAM signaling pathway blockade in yeast – S. cerevisiae, Pdr1DBD-CYC8 efflux-inhibited sensitized strain, primary screen (AID 1298;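 active means RAM network inhibition above 8.4% in each of two replicates, 3 SD over the compound average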;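 further: 0% = DMSO untreated cells without growth and 100% = 10 µM 1-NA-PP1 full growth; higher means more yeast growth rescued from 5-FOA killing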); conditions: S. cerevisiae cbk1-as DSE1-URA3 strain, 5-FOA growth OD615, 2 d; at 50 µM; stronger effect = higher value
[15] = growth suppression of PTEN-deleted HCT116, pilot screen, cell-based, HCT116 clonal line, CellTiter-Glo (AID 824;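 active means viability at or below 27.92% in each of two runs, the all-compound median minus 4 SD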;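 further: 0% = 20 µM Hyamine control and 100% = vehicle cell control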); conditions: 60 h, at 10 µM, stronger effect = lower value
[16] = H69AR cells + 2 uM doxorubicin, measured here: viability with 2 uM doxorubicin, stronger effect = lower value
[17] = H69AR cells, compound alone cytotoxicity

Chain of Receptor tyrosine-protein kinase erbB-2 (Homo sapiens) (P04626 whole entry, looked up): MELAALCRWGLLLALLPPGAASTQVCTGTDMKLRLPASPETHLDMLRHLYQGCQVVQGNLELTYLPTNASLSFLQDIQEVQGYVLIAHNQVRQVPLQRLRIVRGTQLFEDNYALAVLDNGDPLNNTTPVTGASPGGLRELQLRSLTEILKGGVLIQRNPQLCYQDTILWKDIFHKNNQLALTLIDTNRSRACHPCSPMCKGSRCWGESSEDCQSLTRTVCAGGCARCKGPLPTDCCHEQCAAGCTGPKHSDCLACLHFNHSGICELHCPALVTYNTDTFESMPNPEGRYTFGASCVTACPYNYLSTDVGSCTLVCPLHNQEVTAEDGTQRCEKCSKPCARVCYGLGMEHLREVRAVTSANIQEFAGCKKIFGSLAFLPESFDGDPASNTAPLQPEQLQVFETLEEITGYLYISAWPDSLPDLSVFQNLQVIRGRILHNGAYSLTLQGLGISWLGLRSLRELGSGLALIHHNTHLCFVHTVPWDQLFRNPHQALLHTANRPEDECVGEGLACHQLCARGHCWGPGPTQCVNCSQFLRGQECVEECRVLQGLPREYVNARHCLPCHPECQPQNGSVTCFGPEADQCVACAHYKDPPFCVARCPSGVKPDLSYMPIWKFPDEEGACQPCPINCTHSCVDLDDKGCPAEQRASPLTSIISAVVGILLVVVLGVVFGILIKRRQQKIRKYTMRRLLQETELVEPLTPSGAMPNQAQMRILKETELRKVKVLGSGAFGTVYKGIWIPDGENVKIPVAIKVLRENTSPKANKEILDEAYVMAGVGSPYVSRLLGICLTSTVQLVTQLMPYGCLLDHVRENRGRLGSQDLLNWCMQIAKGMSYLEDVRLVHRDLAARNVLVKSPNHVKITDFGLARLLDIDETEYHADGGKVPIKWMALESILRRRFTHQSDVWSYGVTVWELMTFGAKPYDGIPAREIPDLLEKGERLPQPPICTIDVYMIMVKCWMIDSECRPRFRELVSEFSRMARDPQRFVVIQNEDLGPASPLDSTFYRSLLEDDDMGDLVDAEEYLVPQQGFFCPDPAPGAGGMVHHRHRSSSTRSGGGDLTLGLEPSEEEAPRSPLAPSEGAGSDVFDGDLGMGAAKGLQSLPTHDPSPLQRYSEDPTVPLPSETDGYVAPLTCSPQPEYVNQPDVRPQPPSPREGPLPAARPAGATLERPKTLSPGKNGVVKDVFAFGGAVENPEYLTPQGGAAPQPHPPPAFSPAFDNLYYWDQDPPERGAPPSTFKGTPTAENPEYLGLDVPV

COc1cc2[nH]c(=O)n(CCCCCC(=O)N3CCN(c4ccccn4)CC3)c(=O)c2cc1OC
inactive: Her2 level [2] 92.5% | viability [3] 104% | viability [4] 100% | viability [5] 89.3% | differential viability (reversal) ([6]; H69AR cells + 2 uM doxorubicin) -2.77% | inhibition [7] -5.95% | inhibition [8] -4.83% | growth inhibition [9] -9.93% | growth inhibition [10] -5.11% | viability increase [11] -4.76% | viability [12] 73.2% | inhibition [13] 1.7% | RAM network inhibition [14] 3.23%
104%: viability [1]
89.3%: viability [6, 17]
92.1%: viability [6, 16]

COc1ccc(N(C)C(=O)CCS(=O)(=O)c2cccc3nonc23)cc1
inactive: Her2 level [2] 85% | viability [3] 96.5% | viability [4] 94.9% | viability [5] 104% | differential viability (reversal) ([6]; H69AR cells + 2 uM doxorubicin) 14.5% | inhibition [7] -9.86% | inhibition [8] -0.95% | growth inhibition [9] -9.93% | growth inhibition [10] -8.78% | viability increase [11] -3.05% | viability [15] 89.6% | inhibition [13] 1.3% | RAM network inhibition [14] 4.67%
89.6%: viability [6, 16]
96.5%: viability [1]
104%: viability [6, 17]

Cc1cc(C)c2c(=O)n(CC(=O)N3CCC(Cc4ccccc4)CC3)sc2n1
inactive: Her2 level [2] 84% | viability [3] 108% | viability [4] 77% | differential viability (reversal) ([6]; H69AR cells + 2 uM doxorubicin) -6.3% | inhibition [7] -6.53% | inhibition [8] -2.17% | viability increase [11] -6.66% | viability [15] 68.7% | inhibition [13] 1.6% | RAM network inhibition [14] 3.67%
108%: viability [1]
10.3%: viability [6, 16]
active: viability [5] 3.96% | growth inhibition [9] 73% | growth inhibition [10] 89.2%
3.96%: viability [6, 17]

COc1cccc(CNC(=O)CCS(=O)(=O)c2cccc3nsnc23)c1
89.6%: viability [6, 17]
96.6%: viability [6, 16]
106%: viability [1]
inactive: Her2 level [2] 91% | viability [3] 106% | viability [4] 105% | viability [5] 89.6% | differential viability (reversal) ([6]; H69AR cells + 2 uM doxorubicin) -6.93% | inhibition [7] -7.67% | inhibition [8] 0.95% | growth inhibition [9] -8.72% | growth inhibition [10] -10.3% | viability increase [11] -2.45% | viability [15] 97.1% | inhibition [13] 1.32% | RAM network inhibition [14] 0.77%

O=C(CCS(=O)(=O)c1cccc2nsnc12)NCc1ccccc1
inactive: Her2 level [2] 116% | viability [3] 93.5% | viability [4] 91.2% | viability [5] 106% | differential viability (reversal) ([6]; H69AR cells + 2 uM doxorubicin) 17.4% | inhibition [7] -3.01% | inhibition [8] -4.6% | growth inhibition [9] -12.7% | growth inhibition [10] -4.2% | viability increase [11] -2.9% | viability [15] 105% | inhibition [13] 1.31% | RAM network inhibition [14] 1.65%
88.9%: viability [6, 16]
106%: viability [6, 17]
93.5%: viability [1]

Cn1ccnc1SCC(=O)Nc1ccc2ccccc2c1
inactive: Her2 level [2] 85.5% | viability [3] 96.5% | viability [4] 91.5% | viability [5] 105% | differential viability (reversal) ([6]; H69AR cells + 2 uM doxorubicin) 17.8% | inhibition [7] -4.38% | inhibition [8] -4.92% | growth inhibition [9] 2.36% | growth inhibition [10] 3.36% | viability increase [11] -2.68% | viability [12] 96.8% | inhibition [13] 1.69% | RAM network inhibition [14] 3.49%
105%: viability [6, 17]
96.5%: viability [1]
86.9%: viability [6, 16]

O=C(c1cnccn1)N(c1ccccc1)C1(C(=O)NC2CCCC2)CCCCC1
99.1%: viability [6, 17]
inactive: Her2 level [2] 106% | viability [3] 118% | viability [4] 96% | viability [5] 99.1% | differential viability (reversal) ([6]; H69AR cells + 2 uM doxorubicin) -2.94% | inhibition [7] -8.77% | inhibition [8] -1.75% | growth inhibition [9] -9.55% | growth inhibition [10] -12.1% | viability increase [11] -1.49% | viability [15] 96% | inhibition [13] 1.56% | RAM network inhibition [14] 3.39%
102%: viability [6, 16]
118%: viability [1]

CC1(C)CC(=O)CC(C2(O)C(=O)N(Cc3ccccc3)c3ccccc32)O1 (stereo not given)
56.7%: viability [6, 16]
active: viability [5] 44%
99.5%: viability [1]
inactive: Her2 level [2] 82.5% | viability [3] 99.5% | viability [4] 78.3% | differential viability (reversal) ([6]; H69AR cells + 2 uM doxorubicin) -12.7% | inhibition [7] 1.2% | inhibition [8] -4.75% | growth inhibition [9] -7.38% | growth inhibition [10] 4.87% | viability increase [11] -5.63% | viability [15] 44.2% | inhibition [13] 1.98% | RAM network inhibition [14] 1.36%
44%: viability [6, 17]

COC(=O)C1(C(F)(F)F)N=C2Sc3ccccc3N2C(N2CCOCC2)=N1 (stereo not given)
inactive: Her2 level [2] 89% | viability [3] 91% | viability [4] 81.5% | viability [5] 92.5% | differential viability (reversal) ([6]; H69AR cells + 2 uM doxorubicin) -0.935% | inhibition [7] -5.73% | inhibition [8] 5.17% | growth inhibition [9] -9.31% | growth inhibition [10] -10% | viability increase [11] -1.24% | viability [15] 53.8% | inhibition [13] 1.03% | RAM network inhibition [14] 2.93%
93.4%: viability [6, 16]
92.5%: viability [6, 17]
91%: viability [1]

Fc1ccc(-c2ccc(-c3nn4c(-c5ccco5)nnc4s3)o2)cc1
79.7%: viability [6, 17]
active: growth inhibition [10] 60.4%
74.5%: viability [6, 16]
76%: viability [1]
inactive: Her2 level [2] 63% | viability [3] 76% | viability [4] 77.8% | viability [5] 79.7% | differential viability (reversal) ([6]; H69AR cells + 2 uM doxorubicin) 5.16% | inhibition [7] -4.32% | inhibition [8] 4.92% | growth inhibition [9] 2.35% | viability increase [11] -3.88% | viability [12] 97.1% | inhibition [13] 1.25% | RAM network inhibition [14] 2.34%
